Measurements: PubChem BioAssay
Calls of active or inactive are those of the source.

How the values were obtained:
[1] = E. coli DRC41 culture turbidity changes, primary screen, E. coli filamentation inducer project, strain DRC41, OD650, 48 h (AID 1152);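 further: E. coli MC1000 strain DRC41 lacking acrAB efflux pump and sulA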; details: E. coli DRC41 (acrAB sulA), higher = more signal, called active from +8 up or from −8 down
[2] = small-molecule binders of probe aLefty1, primary screen, biochemical, small-molecule microarray, 635/667 nm fluorescence (AID 1153); details: higher = more signal;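 further: score merges spot fluorescence with signal-to-noise ratio from the scanned slide images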
[3] = PSAC antagonists in infected red cells, primary screen, cell-based, P. falciparum Indochina, OD700, 1 h (AID 1154); details: P. falciparum Indochina infected RBC osmotic lysis, higher = more signal, called active from +8 up or from −8 down
[4] = PSAC antagonists in infected red cells, primary screen, cell-based, P. falciparum Indochina, OD700, 2 h (AID 1155);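 further: lysis reports solute entry through the parasite surface anion channel PSAC; channel blockers reduce lysis of infected cells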; details: P. falciparum Indochina infected erythrocytes, osmotic lysis OD700; higher = more signal, called active from +8 up or from −8 down
[5] = osmotic lysis modulators in infected erythrocytes, primary screen, PSAC antagonist project, cell-based, P. falciparum Indochina, OD700, 3 h (AID 1156); details: higher = more signal, called active from +8 up or from −8 down
[6] = PSAC antagonists in infected red cells, primary screen, cell-based, P. falciparum Indochina, OD700, 18 h (AID 1157); details: P. falciparum Indochina infected erythrocytes, osmotic lysis OD700, 18 h; higher = more signal, called active from +8 up or from −8 down
[7] = modulators of S6 phosphorylation in cells, primary screen, cell-based, A549, cytoblot, luminescence, serum-stimulated (AID 1158); details: A549 phospho-S6 cytoblot, 5 h, higher = more signal;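 further: serum-stimulated A549 lung adenocarcinoma cells; signal is phosphorylated S6 detected by cytoblot immunostaining with HRP secondary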
[8] = biological target: NADPH oxidase 2 (Homo sapiens) (UniProt P04839); assay: NOX2-dependent H2O2 signal modulators, primary screen, NOX inhibitor project, cell-based, HEK293-NOX2, PMA-stimulated, Amplex Red fluorescence (AID 1159); details: 45 min, higher = more signal, called active from +8 up or from −8 down; further: test concentration not given here
[9] = biological target: NADPH oxidase 4 (Homo sapiens) (UniProt Q9NPH5); assay: NOX4-dependent H2O2 signal modulators, primary screen, NOX inhibitor project, cell-based, HEK293-NOX4, tetracycline-induced, Amplex Red fluorescence (AID 1160); details: 45 min, higher = more signal, called active from +8 up or from −8 down
[10] = biological target: NADPH oxidase 5 (Homo sapiens) (UniProt Q96PH1); assay: NOX5-dependent H2O2 signal modulators, primary screen, NOX inhibitor project, cell-based, HEK293-NOX5, Amplex Red fluorescence (AID 1161); details: HEK293-NOX5, ionomycin, 45 min, higher = more signal
Chain of NADPH oxidase 5 (Homo sapiens) (Q96PH1 whole entry, looked up): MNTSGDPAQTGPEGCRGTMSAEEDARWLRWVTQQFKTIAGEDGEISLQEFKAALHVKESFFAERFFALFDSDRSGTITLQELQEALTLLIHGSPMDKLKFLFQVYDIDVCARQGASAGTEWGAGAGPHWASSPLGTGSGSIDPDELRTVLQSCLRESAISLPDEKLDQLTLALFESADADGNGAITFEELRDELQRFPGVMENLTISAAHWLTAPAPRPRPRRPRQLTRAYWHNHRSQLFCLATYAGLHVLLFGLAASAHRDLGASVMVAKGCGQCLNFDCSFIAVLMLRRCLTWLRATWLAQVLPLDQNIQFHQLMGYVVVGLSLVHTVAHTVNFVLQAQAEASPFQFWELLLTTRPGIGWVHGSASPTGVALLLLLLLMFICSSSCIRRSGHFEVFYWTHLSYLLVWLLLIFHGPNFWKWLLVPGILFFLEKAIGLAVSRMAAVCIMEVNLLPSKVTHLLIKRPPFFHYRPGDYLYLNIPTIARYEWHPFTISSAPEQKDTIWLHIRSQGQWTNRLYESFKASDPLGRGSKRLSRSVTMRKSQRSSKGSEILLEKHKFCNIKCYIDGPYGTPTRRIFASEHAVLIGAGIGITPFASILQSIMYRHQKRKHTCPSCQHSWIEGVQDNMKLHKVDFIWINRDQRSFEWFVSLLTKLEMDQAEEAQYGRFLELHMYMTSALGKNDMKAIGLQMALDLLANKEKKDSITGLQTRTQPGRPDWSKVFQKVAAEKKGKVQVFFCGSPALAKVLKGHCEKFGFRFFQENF

Chain of NADPH oxidase 2 (Homo sapiens) (P04839 whole entry, looked up): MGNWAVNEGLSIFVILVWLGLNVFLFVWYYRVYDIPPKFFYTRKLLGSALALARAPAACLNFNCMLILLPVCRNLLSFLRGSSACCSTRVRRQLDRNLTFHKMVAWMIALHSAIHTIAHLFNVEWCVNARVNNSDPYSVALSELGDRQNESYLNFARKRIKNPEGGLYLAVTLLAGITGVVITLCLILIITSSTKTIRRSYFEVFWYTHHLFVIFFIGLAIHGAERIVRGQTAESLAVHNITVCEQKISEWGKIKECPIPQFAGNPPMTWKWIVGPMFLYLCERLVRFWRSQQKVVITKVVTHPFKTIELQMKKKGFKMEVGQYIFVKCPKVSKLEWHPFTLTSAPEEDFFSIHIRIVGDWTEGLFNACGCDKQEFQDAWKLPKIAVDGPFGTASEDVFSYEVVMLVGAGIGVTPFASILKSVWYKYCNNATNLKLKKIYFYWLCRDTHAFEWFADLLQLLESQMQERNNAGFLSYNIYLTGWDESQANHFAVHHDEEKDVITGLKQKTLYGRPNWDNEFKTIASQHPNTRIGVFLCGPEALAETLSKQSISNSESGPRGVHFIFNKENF
Chain of NADPH oxidase 4 (Homo sapiens) (Q9NPH5 whole entry, looked up): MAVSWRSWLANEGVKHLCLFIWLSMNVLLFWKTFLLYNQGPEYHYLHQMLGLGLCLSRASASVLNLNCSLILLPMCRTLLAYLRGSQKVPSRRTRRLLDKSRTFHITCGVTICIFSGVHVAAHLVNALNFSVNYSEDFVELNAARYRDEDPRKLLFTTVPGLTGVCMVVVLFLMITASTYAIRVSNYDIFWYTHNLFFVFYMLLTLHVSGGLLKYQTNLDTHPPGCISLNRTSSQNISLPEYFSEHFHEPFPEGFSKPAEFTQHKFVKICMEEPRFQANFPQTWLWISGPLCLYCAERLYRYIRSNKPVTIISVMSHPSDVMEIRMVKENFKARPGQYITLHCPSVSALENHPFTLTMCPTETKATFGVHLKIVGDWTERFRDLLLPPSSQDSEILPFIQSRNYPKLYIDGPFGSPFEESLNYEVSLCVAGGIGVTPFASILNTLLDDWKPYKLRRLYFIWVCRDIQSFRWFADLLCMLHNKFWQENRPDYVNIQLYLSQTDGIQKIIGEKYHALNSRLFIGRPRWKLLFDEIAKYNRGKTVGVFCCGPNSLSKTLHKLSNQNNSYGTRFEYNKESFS

SMILES	z-score [1]	composite z-score [2]	z-score [3]	z-score [4]	z-score [5]	z-score [6]	z-score [7]	z-score [8]	z-score [9]	z-score [10]
COc1ccc([Si](C)(C)[C@@H]2[C@@H](CCO)O[C@]3(C(=O)N(Cc4ccc(NC(=O)[C@H](C)O)cc4)c4ccccc43)[C@H]2C)cc1	1.12 (inactive)	0.0378	31.4 (active)	27.1 (active)	1.58 (inactive)	2.46 (inactive)	0.597	0.535 (inactive)	1.26 (inactive)	0.648
CCC(=O)[C@]12O[C@@]3([C@@H]4C(=O)OCC[C@@H]41)N(CC)C(C)=C(C(=O)OC)[C@@H](c1ccccc1)N3C2=O	0.362 (inactive)	-0.29	0.91 (inactive)	-0.071 (inactive)	-1.35 (inactive)	-1.08 (inactive)	0.815	1.5 (inactive)	-1.36 (inactive)	0.922
C[C@H]1C2[C@H](Cc3ccccc3)NC(=O)[C@]23C(=O)N[C@H](Cc2ccccc2)C(=O)N[C@@H](Cc2ccccc2)C(=O)NC/C=C\C/C=C/C3[C@@H]2O[C@]12C (some centres not stated)	0.839 (inactive)	0.305	3.27 (inactive)	0.358 (inactive)	-0.0925 (inactive)	0.0094 (inactive)	0.654	0.453 (inactive)	1.1 (inactive)	1.26
CC(C)=C1C(=O)C(c2ccccc2)=C2CN3C(=O)N(CCc4ccccc4)C(=O)[C@]3(Cc3ccccc3)[C@H]21	-1.7 (inactive)	0.341	20.9 (active)	3.79 (inactive)	1.3 (inactive)	0.913 (inactive)	-0.621	-0.379 (inactive)	0.1 (inactive)	0.365
C=CCN1C(=O)[C@]2(O[C@H](CCn3cc(CCO)nn3)[C@@H]([Si](C)(C)c3ccc(OC)cc3)[C@@H]2C)c2cc(NC(=O)c3ccc(OC)cc3)ccc21	1.24 (inactive)	0.13	11.3 (active)	-0.0473 (inactive)	0.715 (inactive)	-1.36 (inactive)	0.173	0.891 (inactive)	1.28 (inactive)	0.385
COc1cc2c(cc1OC)CN(C(=O)[C@@H]1[C@H]3C(=O)O[C@H](c4ccccc4)[C@H](c4ccccc4)N3[C@H](c3ccccc3OCCO)[C@@]13C(=O)Nc1ccccc13)CC2	1.47 (inactive)	0.551	8.6 (active)	3.56 (inactive)	-0.0442 (inactive)	2.22 (inactive)	0.206	1.67 (inactive)	1.02 (inactive)	0.901
O=C(NCc1ccccc1)[C@@]1(Cc2ccccc2)COC(c2ccc(OCCCO)cc2)=N1	-0.65 (inactive)	0.205	29.5 (active)	21.2 (active)	3.61 (inactive)	3.89 (inactive)	0.366	-3.55 (inactive)	-0.556 (inactive)	-2.81
CC(=O)NCCCC[C@@H]1NC(=O)[C@@H]2C[C@H](C(=O)NCCCCCCN(C)C)[C@H](c3ccc(O)cc3)N2C1=O	1.03 (inactive)	-0.0619	1.19 (inactive)	-1.12 (inactive)	-2.63 (inactive)	-2.32 (inactive)	-0.0253	-0.498 (inactive)	-1.45 (inactive)	0.253
CO[C@H]1COC(=O)CC=C[C@H](C)COC(=O)[C@@H](OCc2ccccc2)C=C[C@@H]1C	-0.168 (inactive)	-0.338	0.733 (inactive)	-1.13 (inactive)	-0.858 (inactive)	-2.2 (inactive)	1.27	0.837 (inactive)	-0.234 (inactive)	0.164
O=C(CS)NCCCCCCNC(=O)[C@@H]1C[C@@H]2C(=O)N[C@@H](Cc3ccccc3)C(=O)N2[C@@H]1c1ccc(O)cc1	0.706 (inactive)	0.0273	6.26 (inactive)	1.52 (inactive)	4.5 (inactive)	0.595 (inactive)	-0.113	1.48 (inactive)	0.457 (inactive)	0.729
C=C(COC)C(=O)CC[C@H](OC(=O)c1ccccc1-c1ccccc1C(=O)O)c1cccc(OCCO)c1	0.0418 (inactive)	0.333	3.26 (inactive)	1.91 (inactive)	0.281 (inactive)	1.36 (inactive)	0.29	0.635 (inactive)	0.112 (inactive)	-2.96
Cc1ccc(S[C@]2(C(=O)NCCN3CCOCC3)CC(=O)N(C3Cc4ccccc4C3)[C@@H]2c2ccc(CO)cc2I)cc1	1.86 (inactive)	0.392	6.65 (inactive)	-0.0443 (inactive)	0.591 (inactive)	-0.926 (inactive)	1.22	2.05 (inactive)	-1.59 (inactive)	1.33
C#CCCCON=C1C[C@@H](O)[C@@H](O)[C@@H]2[C@@H]3C(=O)N(Cc4ccc5c(c4)OCO5)C(=O)[C@@H]3CC[C@@H]12	0.741 (inactive)	0.137					-0.0259	0.192 (inactive)	0.773 (inactive)	-0.019
CCCCO[C@H]1C[C@H]2C(Br)=C[C@@]1(CO)C(=O)[C@]21CO1	2.71 (inactive)	-0.198	-0.789 (inactive)	-1 (inactive)	-0.269 (inactive)	-2.44 (inactive)	1.69	-0.446 (inactive)	0.493 (inactive)	0.178
CC1CC/C=C\[C@H]2OC34C=CCN(Cn5nnc6ccccc65)C(=O)[C@H]3N(C(C)CO)C(=O)[C@@H]4C2C(=O)O1 (some centres not stated)	0.0838 (inactive)	-0.204	2.25 (inactive)	0.974 (inactive)	1.03 (inactive)	0.477 (inactive)	0.0801	0.963 (inactive)	0.173 (inactive)	1.79
C#CCCCON=C1C[C@@H](O)[C@@H](O)[C@@H]2[C@@H]3C(=O)N(Cc4ccc5c(c4)OCO5)C(=O)[C@@H]3CC[C@H]12	0.324 (inactive)	-0.161					-0.852	-0.275 (inactive)	0.911 (inactive)	-0.124
COC(=O)c1ccc(C#CC(NP(=O)(c2ccccc2)c2ccccc2)c2ccccc2)cc1 (configuration not stated)	-0.817 (inactive)	0.0312	10.2 (active)	1.16 (inactive)	1.04 (inactive)	0.936 (inactive)	0.806	0.00908 (inactive)	-0.556 (inactive)	-4.46
C=CC[C@]1(C(=O)NCC(O)CO)N=C(c2ccc(OCCCO)cc2)O[C@H]1c1ccccc1 (some centres not stated)	1.46 (inactive)	-0.179	6.95 (inactive)	0.741 (inactive)	1.55 (inactive)	0.618 (inactive)	0.672	1.22 (inactive)	0.542 (inactive)	0.195
O=C1c2ccccc2[C@](Cc2ccccc2I)(C(=O)O)[C@H](c2ccc(CO)cc2)N1C1CCCCC1	2.84 (inactive)	0.138	3.72 (inactive)	0.525 (inactive)	0.974 (inactive)	-0.339 (inactive)	2.86	1.06 (inactive)	-0.737 (inactive)	-0.473
O=C/C=C/c1ccccc1Cl	2.11 (inactive)	-0.191	0.159 (inactive)	0.282 (inactive)	-2.03 (inactive)	0.206 (inactive)	1.11	-0.129 (inactive)	-0.729 (inactive)	1.38
CO[C@H]1COC(=O)[C@@H](OCc2ccccc2)C=C[C@H](C)[C@@H](OC)COC(=O)[C@H](OCc2ccccc2)C=C[C@@H]1C	-0.282 (inactive)	-0.0966	-0.0125 (inactive)	-0.952 (inactive)	-1.35 (inactive)	-1.68 (inactive)	1.55	-0.174 (inactive)	0.433 (inactive)	0.467
O=C1O[C@H](c2ccccc2)[C@H](c2ccccc2)N2[C@H]1[C@@H](C(=O)NC[C@H](O)c1ccccc1)[C@]1(C(=O)Nc3ccc(C#CC4=CCCCC4)cc31)[C@H]2c1ccc(OCCO)cc1	-0.266 (inactive)	0.0248	3.76 (inactive)	2.55 (inactive)	0.0828 (inactive)	2.26 (inactive)	-0.099	1.13 (inactive)	0.611 (inactive)	1.32
CC/C=C/C(=O)N(C[C@@H]1CCCO1)[C@@H]1CC(C(=O)NCCO)=C[C@H](Oc2c(I)cc(CO)cc2OC)[C@H]1O	1.24 (inactive)	0.135	1.05 (inactive)	-0.433 (inactive)	1.31 (inactive)	-1.48 (inactive)	1.98	-0.425 (inactive)	1.5 (inactive)	1.2
O=[N+]([O-])c1ccc(C[n+]2ccc3ccc(O)cc3c2)o1	0.653 (inactive)	-0.283	1.08 (inactive)	-0.678 (inactive)	-0.859 (inactive)	-1.53 (inactive)	0.829	-0.94 (inactive)	-1.09 (inactive)	-0.424
Cc1ccc(S[C@]2(C(=O)NC3CC3)CC(=O)N(Cc3cc(C(F)(F)F)cc(C(F)(F)F)c3)[C@@H]2c2ccc(CO)cc2)cc1	0.537 (inactive)	-0.0186	1.21 (inactive)	-0.861 (inactive)	1.08 (inactive)	-1.95 (inactive)	0.95	0.249 (inactive)	-0.00878 (inactive)	1.78
